# Results as given in the supplement of paper PMC8728848.
# Only a selection was taken, and the strongest signals are over-represented in it overall.
# Assays:
# Test in all cases: glycan array binding signal (z-score within array); higher = stronger binding
# Conditions in all cases: glycan notation: IUPAC condensed, linker removed
# [1] = target: Fuc(a1-2)Gal(b1-3)GalNAc(a1-3)[Fuc(a1-2)]Gal(b1-4)GlcNAc
# Method in brief: (§1)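 Negative Z-scores can be read as non-binding. The Z-score is calculated within each array and then averaged across arrays of one protein sequence at different concentrations or buffers and across linkers. Arrays, 3228 in all, were curated from the Consortium for Functional Glycomics database and kept only where the protein sequence was available.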
# [2] = target: Fuc(a1-2)Gal(b1-3)GlcNAc(b1-2)Man(a1-3)[Fuc(a1-2)Gal(b1-3)GlcNAc(b1-2)Man(a1-6)]Man(b1-4)GlcNAc(b1-4)GlcNAc
# Method in brief: as §1
# [3] = target: Fuc(a1-2)Gal(b1-3)GlcNAc6S
# Method in brief: as §1
# [4] = target: Fuc(a1-2)Gal(b1-3)[Fuc(a1-4)]GlcNAc
# Method in brief: as §1
# [5] = target: Fuc(a1-2)Gal(b1-3)[Fuc(a1-4)]GlcNAc(b1-3)[Gal(b1-4)GlcNAc(b1-6)]Gal(b1-4)Glc
# Method in brief: as §1
# [6] = target: Fuc(a1-2)[Gal(a1-4)]Gal(b1-4)GlcNAc
# Method in brief: as §1
# [7] = target: Fuc(a1-2)[GalNAc(a1-3)]Gal(b1-3)GalNAc(a1-3)[Fuc(a1-2)]Gal(b1-4)GlcNAc
# Method in brief: as §1
# [8] = target: Fuc(a1-3)[Gal(b1-4)]GlcNAc(b1-2)Man
# Method in brief: as §1
# [9] = target: Fuc(a1-3)[Gal(b1-4)]GlcNAc(b1-6)GalNAc
# Method in brief: as §1
# [10] = target: Gal(a1-4)Gal(b1-4)GlcNAc(b1-2)Man(a1-3)[Gal(a1-4)Gal(b1-4)GlcNAc(b1-2)Man(a1-6)]Man(b1-4)GlcNAc(b1-4)GlcNAc
# Method in brief: as §1
# [11] = target: Gal(a1-4)Gal(b1-4)GlcNAc(b1-3)Gal(b1-4)Glc
# Method in brief: as §1
# Gal(b1-3)Gal = target: Gal(b1-3)Gal
# Method in brief: as §1
# Gal(b1-3)Gal(b1-4)GlcNAc = target: Gal(b1-3)Gal(b1-4)GlcNAc
# Method in brief: as §1
# Gal(b1-3)GalNAc(b1-3)Gal = target: Gal(b1-3)GalNAc(b1-3)Gal
# Method in brief: as §1
# Gal(b1-3)GlcNAc = target: Gal(b1-3)GlcNAc
# Method in brief: as §1
# [12] = target: Gal(b1-3)[Neu5Ac(a2-6)]GlcNAc(b1-4)Gal(b1-4)Glc
# Method in brief: as §1
# [13] = target: Gal(b1-4)GlcNAc(b1-2)[Gal(b1-4)GlcNAc(b1-4)]Man(a1-3)[Gal(b1-4)GlcNAc(b1-2)Man(a1-6)]Man(b1-4)GlcNAc(b1-4)GlcNAc
# Method in brief: as §1
# [14] = target: Gal(b1-4)GlcNAc(b1-3)Gal(b1-4)GlcNAc(b1-2)Man(a1-3)[Gal(b1-4)GlcNAc(b1-3)Gal(b1-4)GlcNAc(b1-2)Man(a1-6)]Man(b1-4)GlcNAc(b1-4)[Fuc(a1-6)]GlcNAc
# Method in brief: as §1
# [15] = target: Gal(b1-4)GlcNAc(b1-3)Gal(b1-4)GlcNAc(b1-3)Gal(b1-4)GlcNAc(b1-2)[Gal(b1-4)GlcNAc(b1-3)Gal(b1-4)GlcNAc(b1-3)Gal(b1-4)GlcNAc(b1-6)]Man(a1-6)[Gal(b1-4)GlcNAc(b1-3)Gal(b1-4)GlcNAc(b1-3)Gal(b1-4)GlcNAc(b1-2)Man(a1-3)]Man(b1-4)GlcNAc(b1-4)[Fuc(a1-6)]GlcNAc
# Method in brief: as §1
# [16] = target: Gal(b1-4)GlcNAc(b1-3)Gal(b1-4)GlcNAc(b1-3)Gal(b1-4)GlcNAc(b1-3)Gal(b1-4)GlcNAc(b1-3)Gal(b1-4)GlcNAc(b1-2)[Gal(b1-4)GlcNAc(b1-3)Gal(b1-4)GlcNAc(b1-3)Gal(b1-4)GlcNAc(b1-3)Gal(b1-4)GlcNAc(b1-3)Gal(b1-4)GlcNAc(b1-6)]Man(a1-6)[Gal(b1-4)GlcNAc(b1-3)Gal(b1-4)GlcNAc(b1-3)Gal(b1-4)GlcNAc(b1-3)Gal(b1-4)GlcNAc(b1-3)Gal(b1-4)GlcNAc(b1-2)Man(a1-3)]Man(b1-4)GlcNAc(b1-4)[Fuc(a1-6)]GlcNAc
# Method in brief: as §1
# [17] = target: Gal(b1-4)GlcNAc(b1-3)Gal(b1-4)GlcNAc(b1-3)[Gal(b1-4)GlcNAc(b1-3)Gal(b1-4)GlcNAc(b1-6)]GalNAc
# Method in brief: as §1
# Gal3S(b1-3)GlcNAc = target: Gal3S(b1-3)GlcNAc
# Method in brief: as §1
# [18] = target: Gal3S(b1-4)[Fuc(a1-3)]GlcNAc6S
# Method in brief: as §1
# Gal3S6S(b1-4)GlcNAc6S = target: Gal3S6S(b1-4)GlcNAc6S
# Method in brief: as §1
# Gal4S6S(b1-4)GlcNAc = target: Gal4S6S(b1-4)GlcNAc
# Method in brief: as §1
# GalNAc(b1-3)GalNAc = target: GalNAc(b1-3)GalNAc
# Method in brief: as §1
# GalNAc(b1-6)GalNAc = target: GalNAc(b1-6)GalNAc
# Method in brief: as §1
# [19] = target: GalNAc3S(b1-4)[Fuc(a1-3)]GlcNAc
# Method in brief: as §1
# Glc(b1-6)Glc = target: Glc(b1-6)Glc
# Method in brief: as §1
# [20] = target: GlcNAc(a1-4)Gal(b1-4)GlcNAc(b1-3)Gal(b1-4)[Fuc(a1-3)]GlcNAc(b1-3)Gal(b1-4)[Fuc(a1-3)]GlcNAc
# Method in brief: as §1
# [21] = target: GlcNAc(b1-2)Gal(b1-3)GalNAc
# Method in brief: as §1
# GlcNAc(b1-3)Fuc = target: GlcNAc(b1-3)Fuc
# Method in brief: as §1
# [22] = target: GlcNAc(b1-3)Gal(b1-4)GlcNAc(b1-2)Man(a1-3)[GlcNAc(b1-3)Gal(b1-4)GlcNAc(b1-2)Man(a1-6)]Man(b1-4)GlcNAc(b1-4)[Fuc(a1-6)]GlcNAc
# Method in brief: as §1
# [23] = target: GlcNAc(b1-3)[GlcNAc(b1-6)]Gal(b1-4)GlcNAc
# Method in brief: as §1
# [24] = target: GlcNAc(b1-4)GlcNAc(b1-4)GlcNAc(b1-4)GlcNAc(b1-4)GlcNAc
# Method in brief: as §1
# [25] = target: Man(a1-2)Man(a1-3)[Man(a1-6)]Man(a1-6)[Man(a1-2)Man(a1-3)]Man(b1-4)GlcNAc(b1-4)GlcNAc
# Method in brief: as §1
# [26] = target: Man(a1-3)[Man(a1-6)]Man(a1-6)[Man(a1-3)]Man(b1-4)GlcNAc(b1-4)GlcNAc
# Method in brief: as §1
# [27] = target: Neu5Ac(a2-3)Gal(b1-3)GalNAc(b1-4)[Neu5Ac(a2-3)]Gal(b1-4)Glc
# Method in brief: as §1
# [28] = target: Neu5Ac(a2-3)Gal(b1-3)GlcNAc(b1-2)Man
# Method in brief: as §1
# [29] = target: Neu5Ac(a2-3)Gal(b1-3)GlcNAc(b1-3)Gal(b1-4)GlcNAc
# Method in brief: as §1
# [30] = target: Neu5Ac(a2-3)Gal(b1-3)[GlcNAc(b1-6)]GalNAc
# Method in brief: as §1
# [31] = target: Neu5Ac(a2-3)Gal(b1-3)]Neu5Ac(a2-3)Gal(b1-4)]GlcNAc
# Method in brief: as §1
# [32] = target: Neu5Ac(a2-3)Gal(b1-4)GlcNAc(b1-2)Man(a1-3)[Neu5Ac(a2-3)Gal(b1-4)GlcNAc(b1-2)Man(a1-6)]Man(b1-4)GlcNAc(b1-4)[Fuc(a1-6)]GlcNAc
# Method in brief: as §1
# [33] = target: Neu5Ac(a2-3)Gal(b1-4)GlcNAc(b1-3)Gal(b1-4)GlcNAc
# Method in brief: as §1
# [34] = target: Neu5Ac(a2-3)Gal(b1-4)GlcNAc6S
# Method in brief: as §1
# [35] = target: Neu5Ac(a2-3)Gal(b1-4)[Fuc(a1-3)]GlcNAc(b1-2)Man
# Method in brief: as §1
# [36] = target: Neu5Ac(a2-6)Gal(b1-4)GlcNAc(b1-2)Man(a1-6)[Man(a1-3)]Man(b1-4)GlcNAc(b1-4)GlcNAc
# Method in brief: as §1
# [37] = target: Neu5Ac(a2-6)Gal(b1-4)GlcNAc(b1-3)Gal(b1-4)GlcNAc(b1-3)Gal(b1-4)GlcNAc(b1-2)Man(a1-3)[Neu5Ac(a2-6)Gal(b1-4)GlcNAc(b1-3)Gal(b1-4)GlcNAc(b1-3)Gal(b1-4)GlcNAc(b1-2)Man(a1-6)]GalNAc
# Method in brief: as §1
# [38] = target: Neu5Ac(a2-6)Gal(b1-4)GlcNAc(b1-3)Gal(b1-4)GlcNAc(b1-3)GalNAc
# Method in brief: as §1
# [39] = target: Neu5Ac(a2-6)Gal(b1-4)GlcNAc(b1-3)Gal(b1-4)GlcNAc(b1-3)[Neu5Ac(a2-6)Gal(b1-4)GlcNAc(b1-3)Gal(b1-4)GlcNAc(b1-6)]GalNAc
# Method in brief: as §1
# [40] = target: Neu5Ac(a2-6)Gal(b1-4)GlcNAc(b1-6)[Gal(b1-3)GlcNAc(b1-3)]Gal(b1-4)Glc
# Method in brief: as §1
# [41] = target: Neu5Ac(a2-6)GalNAc(b1-4)GlcNAc6S
# Method in brief: as §1
# [42] = target: Neu5Ac(a2-8)Neu5Gc(a2-3)Gal(b1-4)GlcNAc
# Method in brief: as §1
# [43] = target: Neu5Gc(a2-3)Gal(b1-4)GlcNAc(b1-3)Gal(b1-4)GlcNAc(b1-2)Man(a1-3)[Neu5Gc(a2-3)Gal(b1-4)GlcNAc(b1-3)Gal(b1-4)GlcNAc(b1-2)Man(a1-6)]Man(b1-4)GlcNAc(b1-4)GlcNAc
# Method in brief: as §1
binder,measurement,setting,value
SJCP1531 (Schistosoma japonicum) (protein) MFKVRIINLVNISTVLLLINLLQTKSQVNVEQLVTVLEVNIKAQLKNKTTEVLVEWNPLYQDNSMPEYRKLLDETCKLFLPFVNEKVPPSTYGGECTNANFSEAPQDGSYSRVNAELRLIYKYSDNPQIQTDRLQDDLNDREEFITSESSFVAYNPKFTVKIEKLFIPISESQTTPPPTTAKNDASKKDDDDNGGEDSKAPIDTFAMTASGNKGKKDDDDNGGEDSKAPIDTFAMTASGSKDERSTWTIIGIITLVVLIFVVIGGGITVFVKRC,glycan array binding signal (z-score),[1],-0.571
same,glycan array binding signal (z-score),[2],-0.207
same,glycan array binding signal (z-score),[3],-0.955
same,glycan array binding signal (z-score),[4],0.144
same,glycan array binding signal (z-score),[5],0.498
same,glycan array binding signal (z-score),[6],0.12
same,glycan array binding signal (z-score),[7],-0.433
same,glycan array binding signal (z-score),[8],0.026
same,glycan array binding signal (z-score),[9],1.34
same,glycan array binding signal (z-score),[10],2.24
same,glycan array binding signal (z-score),[11],1.03
same,glycan array binding signal (z-score),Gal(b1-3)Gal,3.29
same,glycan array binding signal (z-score),Gal(b1-3)Gal(b1-4)GlcNAc,0.064
same,glycan array binding signal (z-score),Gal(b1-3)GalNAc(b1-3)Gal,-0.062
same,glycan array binding signal (z-score),Gal(b1-3)GlcNAc,0.101
same,glycan array binding signal (z-score),[12],-1.38
same,glycan array binding signal (z-score),[13],0.725
same,glycan array binding signal (z-score),[14],2.21
same,glycan array binding signal (z-score),[15],2.79
same,glycan array binding signal (z-score),[16],2.63
same,glycan array binding signal (z-score),[17],2.8
same,glycan array binding signal (z-score),Gal3S(b1-3)GlcNAc,0.215
same,glycan array binding signal (z-score),[18],1.28
same,glycan array binding signal (z-score),Gal3S6S(b1-4)GlcNAc6S,3.17
same,glycan array binding signal (z-score),Gal4S6S(b1-4)GlcNAc,-0.722
same,glycan array binding signal (z-score),GalNAc(b1-3)GalNAc,0.218
same,glycan array binding signal (z-score),GalNAc(b1-6)GalNAc,2.81
same,glycan array binding signal (z-score),[19],-1.15
same,glycan array binding signal (z-score),Glc(b1-6)Glc,-0.797
same,glycan array binding signal (z-score),[20],2.8
same,glycan array binding signal (z-score),[21],-1.08
same,glycan array binding signal (z-score),GlcNAc(b1-3)Fuc,-0.112
same,glycan array binding signal (z-score),[22],-0.143
same,glycan array binding signal (z-score),[23],0.523
same,glycan array binding signal (z-score),[24],-0.099
same,glycan array binding signal (z-score),[25],-1.4
same,glycan array binding signal (z-score),[26],-0.243
same,glycan array binding signal (z-score),[27],-1.32
same,glycan array binding signal (z-score),[28],-0.604
same,glycan array binding signal (z-score),[29],-0.438
same,glycan array binding signal (z-score),[30],0.205
same,glycan array binding signal (z-score),[31],-0.188
same,glycan array binding signal (z-score),[32],-1.15
same,glycan array binding signal (z-score),[33],2.53
same,glycan array binding signal (z-score),[34],0.004
same,glycan array binding signal (z-score),[35],-0.84
same,glycan array binding signal (z-score),[36],-1.2
same,glycan array binding signal (z-score),[37],3.3
same,glycan array binding signal (z-score),[38],2.87
same,glycan array binding signal (z-score),[39],3
same,glycan array binding signal (z-score),[40],0.485
same,glycan array binding signal (z-score),[41],0.413
same,glycan array binding signal (z-score),[42],-1.65
same,glycan array binding signal (z-score),[43],0.86
